Assay results published in the supplement of paper PMC12636033.
± gives the standard deviation of the averaged measurements. The full ranking holds about 33,000 sequences; the median of “E-score (rank enrichment, -0.5 to 0.5)” is about -0.0028, and the highest 2% start at about 0.23. The sample holds the highest values, similar sequences and a random draw of the others, so the mix is not that of the screen.

tested on: 2Sb-muMax20 (muMax20 with two 1,3-bis(methyl)benzene Cys staples, A13C/A17C and Q88C/A92C, C-terminal Lys); experiment: PBM 8-mer E-score (E-score (rank enrichment, -0.5 to 0.5)); higher = stronger preferential binding
Protocol: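 Protein binding microarray (universal PBM chip covering all 10-mers in fixed probe flanks) with chemically synthesized human Max(13-93) bHLH-LZ analogs (not full-length Max) bearing noncanonical residues (hArg, Tha, Aib, Nle at 65) and aromatic Cys staples. Read-out per 8-mer (and its reverse complement): E-score (rank-based enrichment, -0.5 to 0.5) and Z-score of median probe intensity.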

Sequence	PBM 8-mer E-score
GCTGGCTA	-0.249 ± 0.011
CCCACGCG	0.221 ± 0.031
GGATCTAC	-0.141 ± 0.02
AGGAGGTC	-0.222 ± 0.015
CATGCATC	0.0655 ± 0.044
ACTACATG	0.123 ± 0.031
ACACGTGG	0.416 ± 0.0009
GTACTAAA	0.0714 ± 0.032
ATTGGCTG	-0.0784 ± 0.03
AAATATTA	0.243 ± 0.032
AGTCGCCC	-0.0113 ± 0.15
CAATGCAA	0.0811 ± 0.012
AAATCGAC	0.0123 ± 0.035
CTATTTTA	0.193 ± 0.048
ATATTACA	0.173 ± 0.13
AGGTAAAC	-0.0251 ± 0.11
ATACGTTG	0.11 ± 0.057
AGGTGCAG	-0.176 ± 0.029
CTGTTTAA	0.0361 ± 0.028
CACCCAAA	0.211 ± 0.02
AGAAATAC	0.0203 ± 0.03
GGGTCTTA	0.104 ± 0.061

Sequence	PBM 8-mer E-score
ATATCCGC	-0.0334 ± 0.094
TTCCCCAA	0.32 ± 0.021
GATATTAA	0.123 ± 0.014
ACTGAGCC	-0.209 ± 0.022
GCATGTAC	0.172 ± 0.024
ATCCCCAC	0.301 ± 0.04
CATGATTA	0.236 ± 0.035
AAACCGGG	0.0468 ± 0.0036
GGTTTGTA	0.0375 ± 0.026
AAGTATGT	0.0914 ± 0.0063
ACCCCTCG	0.0393 ± 0.084
CTATATCC	0.217 ± 0.014
CGTTGCTA	0.237 ± 0.019
TCCTGGAA	-0.283 ± 0.06
ATTACACC	0.254 ± 0.06
CGGCCCCG	-0.0779 ± 0.064
ACAACCCC	0.237 ± 0.088
AGTAGCAC	0.0432 ± 0.033
CAACATGG	0.138 ± 0.066
GATTAATA	0.258 ± 0.041
AAGTTTAG	0.193 ± 0.079
ACGATAGC	0.0621 ± 0.019

Sequence	PBM 8-mer E-score
AAATAGGG	0.286 ± 0.0043
ATAAACAT	0.246 ± 0.014
AAACCCCA	0.232 ± 0.033
ACGGAAGA	-0.0282 ± 0.0086
GTCTAGTA	0.247 ± 0.051
TCGTGAAA	-0.2052 ± 0.00053
TCCCTTCA	0.0279 ± 0.022
GGGGATCA	0.0797 ± 0.027
AATGGCGA	0.135 ± 0.067
GTACCTAA	0.015 ± 0.015
CCCCCGGG	-0.43 ± 0.042
ACATAATA	0.302 ± 0.0096
ATTACAGC	0.0657 ± 0.05
ACCACGTA	-0.0697 ± 0.045
CCTTTCAC	0.0485 ± 0.022
ATCTACTA	0.243 ± 0.026
AATCTTCC	0.0406 ± 0.055
AGTTAACA	0.138 ± 0.09
ACAGCAAG	0.24 ± 0.03
CAGCTCCG	-0.19 ± 0.065
CCTCATTA	0.251 ± 0.052
CCTATATC	0.0672 ± 0.019

Sequence	PBM 8-mer E-score
ATCTTAAA	0.0723 ± 0.05
GGGCTTAA	0.0764 ± 0.033
CCATCGAG	-0.0349 ± 0.043
CGAAGGCC	-0.212 ± 0.015
ACATGTTC	0.144 ± 0.088
AAAAATTA	0.0513 ± 0.022
TCCCGCCA	-0.0896 ± 0.035
TATTAATA	0.296 ± 0.027
AGGTAAAT	0.0873 ± 0.074
GCCGTCAA	-0.0475 ± 0.027
GTTATTAA	0.0581 ± 0.1
AACAAAAA	0.0552 ± 0.028
GGTCCCGA	-0.305 ± 0.042
AGGGTGGA	-0.0307 ± 0.022
CTCCGTCC	-0.114 ± 0.018
GCCACCGA	-0.191 ± 0.0059
GATGTTTA	0.12 ± 0.03
ACAGCAAC	-0.0541 ± 0.075
GCCCCATA	0.356 ± 0.039
AACCTTGT	-0.108 ± 0.054
